Results filed as inconclusive are left out. The source made the active and inactive calls. Unless noted, the call rests on the fitted dose curve; in most records, active means well fitted curve in the direction sought with a large enough effect in the repeat runs; inconclusive means weak or mixed curves; inactive means no such curve, though single readings can be large; an effect the other way counts as inactive or inconclusive.
What was measured:
[1] = qHTS RealTime-Glo MT Cell Viability Assay in HepG2 cells - 32 hour (AID 1224877); further: nearly all actives have a fitted effect of over 55% in size
Summary of the method: (§1)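 Viability was tracked continuously by NanoLuc luminescence from prosubstrate reduced by living HepG2 cells, at successive time points over 40 h of compound exposure. Cells with reagent were preincubated 5 h at 37 °C before compound addition.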

[2] = A CellTox Green Cytotoxicity Assay to monitor cytotoxicity in HepG2 cells - 24 hour (AID 1224878); further: nearly all actives have a fitted effect of over 45% in size
Summary of the method: (§2)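 Continuous culture of HepG2 cells with a membrane-impermeant DNA dye; rising fluorescence marks dead cells. Compound exposure lasted up to 40 h at 37 C, with reads every 8 h from 0 h.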

[3] = A CellTox Green Cytotoxicity Assay to monitor cytotoxicity in HepG2 cells - 40 hour (AID 1224879); further: nearly all actives have a fitted effect of over 40% in size
Summary of the method: as §2

[4] = qHTS RealTime-Glo MT Cell Viability Assay in HEK293 cells - 0 hour (AID 1224880); further: top concentration of the series differs between compounds; nearly all actives have a fitted effect of over 45% in size
Summary of the method: (§3)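 qHTS format; HEK293 cells with NanoLuc/prosubstrate reagent, 37 C/5% CO2 for 5 h pre-dosing; compounds 23 nL in DMSO; luminescence at each time point reflects viable cells.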

[5] = A CellTox Green Cytotoxicity Assay to monitor cytotoxicity in HEK293 cells - 32 hour (AID 1224881); further: nearly all actives have a fitted effect of over 40% in size
Summary of the method: (§4)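 Each value comes from one timepoint of a single continuous run in which HEK293 cells with CellTox Green were exposed to compound for up to 40 h at 37 C, dye fluorescence rising with cell death.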

[6] = A CellTox Green Cytotoxicity Assay to monitor cytotoxicity in HepG2 cells - 0 hour (AID 1224882); further: nearly all actives have a fitted effect of over 35% in size
Summary of the method: as §2

[7] = A CellTox Green Cytotoxicity Assay to monitor cytotoxicity in HepG2 cells - 32 hour (AID 1224883); further: nearly all actives have a fitted effect of over 50% in size
Summary of the method: as §2

[8] = A CellTox Green Cytotoxicity Assay to monitor cytotoxicity in HEK293 cells - 8 hour (AID 1224884); further: nearly all actives have a fitted effect of over 35% in size
Summary of the method: as §4

[9] = qHTS RealTime-Glo MT Cell Viability Assay in HepG2 cells - 16 hour (AID 1224885); further: nearly all actives have a fitted effect of over 50% in size
Summary of the method: as §1

[10] = qHTS RealTime-Glo MT Cell Viability Assay in HEK293 cells - 24 hour (AID 1224886); further: top concentration of the series differs between compounds; nearly all actives have a fitted effect of over 50% in size
Summary of the method: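 Viability tracked continuously by luminescence as live cells reduce a prosubstrate for NanoLuc; HEK293 cells preincubated 5 h, compound-treated at 37 C, and read at 0, 8, 16, 24, 32 and 40 h.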

[11] = qHTS RealTime-Glo MT Cell Viability Assay in HEK293 cells - 8 hour (AID 1224887); further: top concentration of the series differs between compounds; nearly all actives have a fitted effect of over 50% in size
Summary of the method: as §3

[12] = A CellTox Green Cytotoxicity Assay to monitor cytotoxicity in HEK293 cells - 16 hour (AID 1224888); further: nearly all actives have a fitted effect of over 35% in size
Summary of the method: as §4

[13] = qHTS RealTime-Glo MT Cell Viability Assay in HepG2 cells - 0 hour (AID 1224889); further: nearly all actives have a fitted effect of over 50% in size
Summary of the method: as §1

[14] = A CellTox Green Cytotoxicity Assay to monitor cytotoxicity in HepG2 cells - 8 hour (AID 1224890); further: nearly all actives have a fitted effect of over 45% in size
Summary of the method: as §2

[15] = qHTS assay to identify small molecule antagonists of the estrogen receptor alpha (ER-alpha) signaling pathway using the BG1 cell line in the presence of 0.1 nM 17-beta-estradiol - cell viability counter screen (AID 1259241); further: nearly all actives have a fitted effect of over 40% in size
Summary of the method: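 VM7Luc4E2 cells (endogenous ER-alpha, 4×ERE-luciferase), hormone-starved 5 days in charcoal-stripped FBS, were treated with compounds plus 0.1 nM 17beta-estradiol for 22 hr at 37C; viability read in same wells as CellTiter-Fluor live-cell protease fluorescence.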

[16] = qHTS assay to identify small molecule antagonists of the androgen receptor (AR) signaling pathway using the MDA cell line in the presence of 0.5 nM R1881 - cell viability counter screen (AID 1259242); further: nearly all actives have a fitted effect of over 45% in size
Summary of the method: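 Fluorescence from CellTiter-Fluor, which reports protease activity of live cells, was read 30 min after reagent addition to MDA-kb2 cells that had been incubated 16 hr with compound and 0.5 nM R1881.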

[17] = qHTS assay to identify small molecule HDAC inhibitors (AID 1259364)
Summary of the method: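 Endogenous HDAC class I/II activity was measured in wild-type HCT-116 cells by HDAC-Glo luminescence after 2 h compound treatment.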

[18] = qHTS assay to identify small molecule HDAC inhibitors - cell viability counter screen (AID 1259365)
Summary of the method: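 Wild-type HCT-116 cells were seeded at 1,500 per well, incubated overnight at 37 C, then exposed to compounds in DMSO for 2hr. Viability was read by CellTiter-Glo luminescence after 30min at room temperature.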

[19] = target: Estrogen receptor (Homo sapiens) (UniProt P03372); experiment: qHTS assay to identify small molecule antagonists of the estrogen receptor alpha (ER-alpha) signaling pathway using the BG1 cell line in the presence of 0.1 nM 17-beta-estradiol (AID 1259244); further: nearly all actives have a fitted effect of over 50% in size
Summary of the method: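 Quantitative high-throughput screen in VM7Luc4E2 cells: compound plus 0.1 nM E2 (final), 22 h, 37C, 5% CO2; ONE-Glo added, 30 min room temperature, luminescence measured.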

[20] = qHTS assay to identify small molecule phospholipidosis (PLD) inducers (AID 1259344; active means well fitted curve in the direction sought with a large enough effect; an effect the other way counts as inactive or inconclusive)
Summary of the method: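 HepG2 cells grown on collagen I take up LipidTOX Red while exposed to compound for 24 h; after fixation they are imaged at 20x and pit metrics are extracted.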

Measured: Potency

Chain of Estrogen receptor (Homo sapiens) (P03372 whole entry, looked up): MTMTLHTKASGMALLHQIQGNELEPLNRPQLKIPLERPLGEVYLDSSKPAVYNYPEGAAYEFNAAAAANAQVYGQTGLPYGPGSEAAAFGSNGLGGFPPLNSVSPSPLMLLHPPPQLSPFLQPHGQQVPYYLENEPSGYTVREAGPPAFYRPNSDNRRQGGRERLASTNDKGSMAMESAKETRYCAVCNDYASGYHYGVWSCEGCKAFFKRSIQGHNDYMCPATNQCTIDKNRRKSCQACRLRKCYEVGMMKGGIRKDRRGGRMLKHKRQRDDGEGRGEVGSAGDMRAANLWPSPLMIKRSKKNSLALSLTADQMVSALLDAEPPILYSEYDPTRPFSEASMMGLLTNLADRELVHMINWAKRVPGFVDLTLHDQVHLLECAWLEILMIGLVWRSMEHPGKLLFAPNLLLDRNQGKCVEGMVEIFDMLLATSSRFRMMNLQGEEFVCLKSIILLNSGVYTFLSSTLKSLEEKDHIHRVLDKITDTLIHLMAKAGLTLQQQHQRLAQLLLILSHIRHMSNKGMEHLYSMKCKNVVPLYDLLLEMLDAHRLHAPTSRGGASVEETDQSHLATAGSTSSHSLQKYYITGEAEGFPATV

CCCCCC1CCCC(=O)O1 (stereo not drawn)
not listed: [19] | [20]
inactive: all other assays above

CCCC(C)CC (stereo not drawn)
not listed: [19] | [20]
inactive: all other assays above

CCN(Cc1cccc(S(=O)(=O)O)c1)c1ccccc1
not listed: [20]
inactive: all other assays above

C=C[Si](C)(C)O[Si](C)(C)C=C
not listed: [20]
inactive: all other assays above

COc1cccc2sc(N)nc12
not listed: [17] | [20]
inactive: all other assays above

CCCCCC(=O)OCC
not listed: [20]
inactive: all other assays above

CCCCCCCCCCCCOC(C)=O
not listed: [20]
inactive: all other assays above

COC(OC)C(C)c1ccccc1 (stereo not drawn)
not listed: [20]
inactive: all other assays above

CCC(CO)CO
not listed: [10] | [13] | [20]
inactive: all other assays above

CC(C)SCc1ccco1
not listed: [13] | [20]
inactive: all other assays above

COC(=O)CCC(=O)O
not listed: [10] | [17] | [20]
inactive: all other assays above

CC(C)C(=O)Nc1cccc(C(F)(F)F)c1
not listed: [8] | [20]
inactive: all other assays above

Cc1c(C(C)C)c(=O)n(-c2ccccc2)n1C
not listed: [8] | [17]
inactive: all other assays above

CN(C)CCCNCCC#N
not listed: [19] | [20]
inactive: all other assays above

CCCCC[Si](OCC)(OCC)OCC
not listed: [19] | [20]
inactive: all other assays above
